Data: PubChem BioAssay (Tox21)
Where “and” joins values, the source holds several entries; their conditions need not be identical. Equal entries are not always repeated. Results filed as inconclusive are left out. Where a structure was tested more than once in an assay, its records may differ in their call. Calls of active or inactive are those of the source. Unless noted, calls come from the whole dose curve; as a rule, active = well fitted curve in the direction sought with a large enough effect in the repeat runs; inconclusive = weak or mixed curves; inactive = no such curve, though single readings can be large; an effect the other way counts as inactive or inconclusive.

What was measured:
[1] = qHTS assay for small molecule agonists of the p53 signaling pathway (AID 651631; calls by dose curve; note: nearly all actives have a fitted effect of over 15% in size; note: potency is the fitted concentration of half-maximal effect)
Method in brief: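 Agonist mode screen using a stably integrated beta-lactamase gene under p53 response elements in HCT-116 cells. Compound exposure lasts 16 h at 37 °C; fluorescence intensity is measured following 2 h FRET substrate loading.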

[2] = qHTS assay for small molecules that induce genotoxicity in human embryonic kidney cells expressing luciferase-tagged ATAD5 (AID 651632); note: nearly all actives have a fitted effect of over 15% in size; note: potency is the fitted concentration of half-maximal effect
Method in brief: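 DMSO vehicle served as the control. HEK293T reporter cells, 16 hr at 37C, then 30 min Amplite at room temperature; ATAD5 induction is measured as luciferase activity.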

[3] = qHTS assay for small molecule agonists of the p53 signaling pathway - cell viability (AID 651633; calls by dose curve; note: nearly all actives have a fitted effect of over 30% in size; note: potency is the fitted concentration of half-maximal effect)
Method in brief: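 Viability counter-read: CellTiter-Glo luminescence (30 min, room temperature) in the same p53RE-bla plates. These plates had been exposed to compounds for 16 h at 37 C.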

[4] = qHTS assay for small molecules that induce genotoxicity in human embryonic kidney cells expressing luciferase-tagged ATAD5 - cell viability (AID 651634; calls by dose curve; note: nearly all actives have a fitted effect of over 25% in size)
Method in brief: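 Here HEK293T cells with the ATAD5 luciferase reporter are incubated with test compounds for 15.5 hr, and cytotoxicity is then gauged by measuring protease activity in live cells using fluorescence.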

[5] = qHTS assay for small molecule disruptors of the mitochondrial membrane potential - cell viability (AID 720634; calls by dose curve; note: nearly all actives have a fitted effect of over 20% in size; note: potency is the fitted concentration of half-maximal effect)
Method in brief: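 Viability of HepG2 cells is scored from ATP content by luminescence; cells are exposed to compound for 1 hr at 37 C and 5% CO2, then dosed with m-MPI dye before the CellTiter-Glo reagent.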

[6] = qHTS assay for small molecule disruptors of the mitochondrial membrane potential (AID 720635); note: potency is the fitted concentration of half-maximal effect
Method in brief: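 Mitochondrial membrane potential tracked with Mito-MPS dye, red aggregates (ex 540/em 590 nm) against green monomers (ex 490/em 535 nm). Compound treatment 1 hr at 37C, dye 30 min in HepG2.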

[7] = qHTS assay to test for compound auto fluorescence at 590 nm (red) in HepG2 cells (AID 720674)
Method in brief: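 We screened compounds on adherent HepG2 cells, incubating them for an hour at 37 C in 5% CO2 before reading emission at 590 nm under 540 nm excitation; values reflect equivalence to Rose Bengal sodium fluorescence.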

[8] = qHTS assay to test for compound auto fluorescence at 535 nm (green) in HepG2 cells (AID 720675)
[9] = qHTS assay to test for compound auto fluorescence at 590 nm (red) in HEK293 cells (AID 720679)
Method in brief: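 Each well held 2,000 HEK293 cells in medium containing 10% dialyzed FBS. Following 4-5 hr attachment at 37C, 23 nL test compound or DMSO was added; plates sat overnight, and red fluorescence (540/590nm) was recorded.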

[10] = qHTS assay to test for compound auto fluorescence at 535 nm (green) in HEK293 cells (AID 720680)
[11] = qHTS assay to test for compound auto fluorescence at 460 nm (blue) in HEK293 cell free culture (AID 720681)
Method in brief: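 Blue fluorescence (Ex 405/Em 460 nm, triamterene-equivalent) was read immediately after pin transfer of compound or DMSO into medium (DMEM, 10% FBS) without cells.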

[12] = qHTS assay to test for compound auto fluorescence at 535 nm (green) in HEK293 cell free culture (AID 720682)
Method in brief: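 No cells present: wells hold DMEM supplemented with 10% FBS, into which compound or vehicle is pinned. Green emission is then recorded (485 nm excitation, 535 nm emission) and scaled to fluorescein.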

[13] = qHTS assay to test for compound auto fluorescence at 590 nm (red) in HEK293 cell free culture (AID 720683)
Method in brief: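 Red-channel autofluorescence of compounds in culture medium (DMEM, 10% FBS), no cells, measured at 540/590 nm. Rose Bengal sodium is the reference fluorophore for equivalence.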

[14] = qHTS assay to test for compound auto fluorescence at 590 nm (red) in HepG2 cell free culture (AID 720684)
Method in brief: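 No cells present: MEM + 10% FBS only. Compound pinned in, red label read (540/590 nm). Activity = fluorescence equivalent to Rose Bengal sodium.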

[15] = qHTS assay to test for compound auto fluorescence at 460 nm (blue) in HepG2 cell free culture (AID 720685)
Method in brief: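 Cell-free plates of MEM plus 10% FBS received 23 nL compound or DMSO vehicle; blue-channel (405/460 nm) intensity scored against triamterene as reference fluorophore.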

[16] = qHTS assay to test for compound auto fluorescence at 535 nm (green) in HepG2 cell free culture (AID 720686)
[17] = qHTS assay to test for compound auto fluorescence at 460 nm (blue) in HepG2 cells (AID 720687)
Method in brief: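 Blue-channel autofluorescence (Ex/Em 405/460 nm, triamterene-equivalent) was measured after 1 hr compound exposure at 37 C, 5% CO2. Cells were HepG2, plated overnight at 37 C in MEM plus 10% FBS.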

[18] = biological target: Glucocorticoid receptor (Homo sapiens) (UniProt P04150); test: qHTS assay to identify small molecule agonists of the glucocorticoid receptor (GR) signaling pathway (AID 720691; active = well fitted activation curve with a large enough effect in the signal ratio in the repeat runs, not every such curve was filed as active; the % refers to the signal ratio)
Method in brief: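 Compounds in DMSO, alongside positive controls, were added to GR-bla HeLa reporter cells and incubated 18 h at 37 C; GRE-driven beta-lactamase was detected by fluorescence after 2 h with FRET substrate at room temperature.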

[19] = biological target: Glucocorticoid receptor (Homo sapiens) (UniProt P04150); test: qHTS assay to identify small molecule antagonists of the glucocorticoid receptor (GR) signaling pathway (AID 720692; active = well fitted inhibition curve with a large enough effect in the signal ratio in the repeat runs, not every such curve was filed as active; the % refers to the signal ratio; note: potency is the fitted concentration of half-maximal effect)
Method in brief: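 In a 1536-well cell format, compounds were added 4 h after seeding GR-bla HeLa cells, together with dexamethasone at 5 nM final; reporter activity was measured by FRET-substrate fluorescence following 18 h at 37 C.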

[20] = qHTS assay to test for compound auto fluorescence at 460 nm (blue) in HEK293 cells (AID 720678)
Method in brief: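 Cells were seeded and left to adhere for 4-5 hr at 37C. Compounds were then pin-transferred. After an overnight incubation at 37C under 5% CO2, intrinsic fluorescence at 405/460 nm was measured and referenced to triamterene.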

Measured: Potency

Glucocorticoid receptor (Homo sapiens), sequence (P04150 whole entry, looked up): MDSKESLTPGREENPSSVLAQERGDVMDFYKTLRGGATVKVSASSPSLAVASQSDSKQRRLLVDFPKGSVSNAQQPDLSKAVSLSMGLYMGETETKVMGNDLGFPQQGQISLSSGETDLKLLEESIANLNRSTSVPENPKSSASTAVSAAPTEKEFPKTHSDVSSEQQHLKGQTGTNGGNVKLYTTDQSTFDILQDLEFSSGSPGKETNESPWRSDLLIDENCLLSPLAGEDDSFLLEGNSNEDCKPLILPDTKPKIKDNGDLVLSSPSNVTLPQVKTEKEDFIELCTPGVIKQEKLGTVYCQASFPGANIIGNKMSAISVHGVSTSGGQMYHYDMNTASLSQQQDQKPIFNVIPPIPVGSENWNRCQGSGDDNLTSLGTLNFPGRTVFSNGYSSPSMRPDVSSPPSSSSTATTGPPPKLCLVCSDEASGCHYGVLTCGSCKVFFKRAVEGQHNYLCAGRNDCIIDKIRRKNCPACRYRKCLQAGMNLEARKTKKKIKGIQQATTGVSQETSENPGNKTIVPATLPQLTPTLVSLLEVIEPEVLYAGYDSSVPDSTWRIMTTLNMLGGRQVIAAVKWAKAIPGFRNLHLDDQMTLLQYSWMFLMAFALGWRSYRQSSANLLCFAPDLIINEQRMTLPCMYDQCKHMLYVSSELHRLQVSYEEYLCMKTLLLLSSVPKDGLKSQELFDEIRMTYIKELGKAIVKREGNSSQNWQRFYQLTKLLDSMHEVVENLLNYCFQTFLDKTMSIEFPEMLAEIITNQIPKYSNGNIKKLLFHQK

Nc1ccc(Cl)cc1N
active: [1] 19.3 µM | [2] 56.7 µM and 5.45 µM | [6] 4.5 µM and 770 nM
not listed: [20]
inactive: all other assays above

COc1ccc(C(CN(C)C)C2(O)CCCCC2)cc1 (centres undefined)
not listed: [18] | [19] | [20]
inactive: all other assays above

CN(C)C(=O)Nc1ccc(Cl)cc1
not listed: [13]
inactive: all other assays above

Nc1ccncc1
not listed: [18] | [19] | [20]
inactive: all other assays above

Nc1cccnc1
not listed: [13] | [18] | [19] | [20]
inactive: all other assays above

CC(C)c1ccc(CO)cc1
not listed: [6] | [13] | [18] | [19] | [20]
inactive: all other assays above

CC(C)C(=O)OCC(C)(C)C(OC(=O)C(C)C)C(C)C (centres undefined)
30.9 µM (active) and inactive: [3]
not listed: [6] | [13] | [20]
inactive: all other assays above

CCC(=O)O[C@H]1CC[C@H]2[C@@H]3CCC4=CC(=O)CC[C@]4(C)[C@H]3CC[C@]12C
inactive and 61.1 µM (active): [3]
active: [19] 5.12 µM and 4.9 µM
not listed: [6]
inactive: all other assays above

CCN(CC)C(=O)/C(Cl)=C(\C)OP(=O)(OC)OC
inactive: all assays above

O=[N+]([O-])c1c(Cl)c(Cl)c(Cl)c(Cl)c1Cl
active: [19] 30.9 µM
not listed: [6] | [20]
inactive: all other assays above

CC(C)(C)c1ccccc1O
not listed: [1] | [5] | [6] | [13] | [20]
inactive: all other assays above

Nc1c(Cl)cc([N+](=O)[O-])cc1Cl
active: [5] 24.3 µM | [6] 24.5 µM and 4.33 µM
not listed: [1] | [20]
inactive: all other assays above

CCC(C)(c1ccc(O)cc1)c1ccc(O)cc1
active: [6] 7.69 µM and 9.69 µM
not listed: [1] | [2] | [13] | [18] | [19] | [20]
inactive: all other assays above

Cc1ccc(N)c(N)c1
active: [2] 68.8 µM and 68.6 µM
not listed: [1] | [6] | [13]
inactive: all other assays above

N#CC(Br)Br
not listed: [1] | [13]
inactive: all other assays above
